According to PubChem BioAssay AID651903 (Broad Institute, 2012):
The whole screen tested about 22,000 compounds, of which about 1,100 (5%) were called active. The full list was thinned out, with actives kept by preference. A number with no mark means an inactive call. Cut-off read from the data, not from the text of the source: active = activity score above about 55%; inconclusive = no clear call, values can overlap the other calls; inactive = below that.

Experiment: T. cruzi growth inside host cells – cell-based, plate reader, single point, set 2, primary screen (AID 651903);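 note: parasites and compound incubated about four days before reading; 0% = median of neutral control wells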
Conditions: intracellular Trypanosoma cruzi in host cells, at 5.01 µM, stronger effect = higher value
`C[C@@H]1CN([C@H](C)CO)C(=O)c2cccc(NC(=O)Nc3ccc(C(F)(F)F)cc3)c2O[C@H]1CN(C)S(=O)(=O)c1ccc(Cl)cc1` gave an activity score (inhibition) of 36.7%. `C[C@@H]1CN([C@H](C)CO)C(=O)c2cc(NC(=O)c3ccncc3)ccc2O[C@H]1CN(C)C(=O)Nc1ccc(C(F)(F)F)cc1` showed an activity score (inhibition) of 1.32%. With `O=C(N/N=C/c1ccc(O)cc1Br)c1ccccc1O` the activity score (inhibition) was -10.3%. Work on `C[C@H](CO)N1C[C@H](C)[C@H](CN(C)C(=O)Nc2ccc3c(c2)OCO3)Oc2ncc(C#Cc3cccc(F)c3)cc2C1=O` yielded an activity score (inhibition) of 25.3%. With `Cc1noc(C)c1NC(=O)N(C)C[C@@H]1Oc2ccc(NC(=O)Nc3ccc(C(F)(F)F)cc3)cc2C(=O)N([C@H](C)CO)C[C@@H]1C` the activity score (inhibition) was 0.983%. With `O=C(O)c1cccc(/C=N/NC(=O)c2cccc(C(=O)NO)c2)c1` the activity score (inhibition) was -15.8%. In the case of `Cc1ccc(S(=O)(=O)N(C)C[C@@H]2Oc3ncc(-c4cc5ccccc5o4)cc3C(=O)N([C@H](C)CO)C[C@@H]2C)cc1`, the activity score (inhibition) was 76.5% (active). For `C[C@@H]1CCCCO[C@@H](CN(C)Cc2ccc(C(F)(F)F)cc2)[C@@H](C)CN([C@H](C)CO)C(=O)c2cc(NC(=O)Nc3ccccc3)ccc2O1`, the activity score (inhibition) was 67.7% (active). `Cc1noc(C)c1NC(=O)N(C)C[C@H]1Oc2ccc(NC(=O)Nc3ccc(C(F)(F)F)cc3)cc2CC(=O)N([C@@H](C)CO)C[C@@H]1C` showed an activity score (inhibition) of -4.63%. For `C[C@@H]1CN([C@H](C)CO)C(=O)c2cccc(NC(=O)c3ccc(-c4nccs4)cc3)c2O[C@@H]1CN(C)C(=O)Nc1ccc(C(F)(F)F)cc1`, the activity score (inhibition) was 38.2%. Work on `Cc1ccc(S(=O)(=O)Nc2ccc3c(c2)C(=O)N([C@@H](C)CO)C[C@@H](C)[C@H](CN(C)Cc2ccc(C(F)(F)F)cc2)O3)cc1` yielded an activity score (inhibition) of 52.7%. For `C[C@@H]1CN([C@H](C)CO)C(=O)c2cccc(NC(=O)c3cnccn3)c2O[C@@H]1CN(C)Cc1ccc(C(=O)Nc2ccccc2N)cc1`, the activity score (inhibition) was 67.2% (active). Compound `C[C@@H]1CN([C@H](C)CO)C(=O)Cc2cc(N(C)C)ccc2O[C@@H]1CN(C)Cc1ccccc1` has an activity score (inhibition) of -5.53%. With `C[C@@H]1CN([C@H](C)CO)C(=O)c2cc(NC(=O)Cc3cn(C)c4ccccc34)ccc2O[C@H]1CN(C)S(C)(=O)=O` the activity score (inhibition) was -9.14%. In the case of `C[C@H](CO)N1C[C@H](C)[C@@H](CN(C)S(C)(=O)=O)Oc2c(NC(=O)c3ccc(-c4nccs4)cc3)cccc2C1=O`, the activity score (inhibition) was -3.29%. Compound `COc1ccc(S(=O)(=O)Nc2ccc3c(c2)C(=O)N([C@H](C)CO)C[C@@H](C)[C@@H](CN(C)Cc2ccccc2)O3)cc1` has an activity score (inhibition) of -14.1%. `C[C@H]1CN([C@@H](C)CO)C(=O)Cc2cc(NS(=O)(=O)c3cccs3)ccc2O[C@@H]1CN(C)Cc1ccc(Oc2ccccc2)cc1` showed an activity score (inhibition) of 42.4%. In the case of `COc1ccc(S(=O)(=O)Nc2ccc3c(c2)CC(=O)N([C@H](C)CO)C[C@@H](C)[C@@H](CN(C)S(=O)(=O)c2ccc(F)cc2)O3)cc1`, the activity score (inhibition) was 60.4% (active). Work on `C[C@@H]1CN([C@H](C)CO)C(=O)c2cccc(NC(=O)c3cnccn3)c2O[C@@H]1CN(C)Cc1ccncc1` yielded an activity score (inhibition) of -11.1%. With `C[C@H](CO)N1C[C@H](C)[C@H](CN(C)Cc2ccc(C(F)(F)F)cc2)Oc2ccc(NS(=O)(=O)c3ccc(Cl)cc3)cc2C1=O` the activity score (inhibition) was 60.9% (active). For `Cc1noc(C)c1NC(=O)Nc1ccc2c(c1)C(=O)N([C@H](C)CO)C[C@H](C)[C@@H](CN(C)S(=O)(=O)c1cn(C)cn1)O2`, the activity score (inhibition) was -7.25%. Work on `Cc1cccc(CN(C)C[C@@H]2OCc3cn(nn3)CCCC(=O)N([C@@H](C)CO)C[C@H]2C)c1` yielded an activity score (inhibition) of -37.4%. Compound `C[C@H](CO)N1C[C@H](C)[C@@H](CN(C)C)Oc2ccc(N(C)C)cc2C1=O` has an activity score (inhibition) of -14.7%. In the case of `C[C@@H]1CN([C@H](C)CO)C(=O)Cc2cc(NS(=O)(=O)c3ccc(Cl)cc3)ccc2O[C@@H]1CN(C)S(=O)(=O)c1ccc(Cl)cc1`, the activity score (inhibition) was 67.3% (active). Compound `Cc1ccc(S(=O)(=O)N(C)C[C@H]2Oc3c(NC(=O)C4CC4)cccc3C(=O)N([C@@H](C)CO)C[C@@H]2C)cc1` has an activity score (inhibition) of 0.737%. `C[C@@H]1CN([C@H](C)CO)C(=O)c2cccc(NC(=O)Nc3ccc(F)cc3)c2O[C@@H]1CN(C)C(=O)Nc1ccc(C(F)(F)F)cc1` showed an activity score (inhibition) of -4.83%. `C[C@H]1CN([C@@H](C)CO)C(=O)c2cccc(NS(=O)(=O)c3ccccc3)c2O[C@@H]1CN(C)C(=O)Nc1ccc(C(F)(F)F)cc1` showed an activity score (inhibition) of 34.3%. `Cc1noc(C)c1NC(=O)Nc1ccc2c(c1)CC(=O)N([C@H](C)CO)C[C@@H](C)[C@@H](CN(C)Cc1ccc(C(F)(F)F)cc1)O2` showed an activity score (inhibition) of -9.04%. Compound `C[C@@H]1CCCCO[C@H](CN(C)Cc2ccncc2)[C@@H](C)CN([C@H](C)CO)C(=O)c2cc(NC(=O)CCCN(C)C)ccc2O1` has an activity score (inhibition) of -8.02%. `CCCC(O)C#Cc1cnc2c(c1)C(=O)N([C@H](C)CO)C[C@H](C)[C@H](CN(C)Cc1ccc(F)cc1)O2` (stereo not given in full) showed an activity score (inhibition) of 18.5%. `COc1cc(/C=N\NC(=O)CCCCCCC(=O)NO)c(Br)cc1O` gave an activity score (inhibition) of 22.6%. For `COc1ccc(S(=O)(=O)N(C)C[C@H]2Oc3c(NS(=O)(=O)c4ccc(F)cc4)cccc3C(=O)N([C@H](C)CO)C[C@H]2C)cc1`, the activity score (inhibition) was 71.9% (active). In the case of `C[C@H](CO)N1C[C@H](C)[C@H](CN(C)CC2CCCCC2)Oc2ccc(NC(=O)CCCCCC(=O)Nc3ccccc3N)cc2C1=O`, the activity score (inhibition) was 0.222%. With `C[C@@H]1CN([C@H](C)CO)C(=O)Cc2cc(NC(=O)Nc3ccccc3)ccc2O[C@@H]1CN(C)Cc1ccc(C(F)(F)F)cc1` the activity score (inhibition) was 14.2%. In the case of `COc1ccc(S(=O)(=O)Nc2ccc3c(c2)C(=O)N([C@H](C)CO)C[C@H](C)[C@H](CN(C)Cc2ccc(C(F)(F)F)cc2)O3)cc1`, the activity score (inhibition) was 24.5%. Compound `C[C@@H]1CN([C@@H](C)CO)C(=O)c2cc(NC(=O)c3ccncc3)ccc2O[C@@H]1CN(C)S(C)(=O)=O` has an activity score (inhibition) of -8.16%. Compound `C[C@H](CO)N1C[C@H](C)[C@H](CN(C)C(=O)Nc2ccc(C(F)(F)F)cc2)Oc2ccc(NC(=O)C3CC3)cc2C1=O` has an activity score (inhibition) of -9.99%. In the case of `C[C@@H]1CN([C@H](C)CO)C(=O)Cc2cc(NC(=O)Cc3ccccc3)ccc2O[C@@H]1CN(C)Cc1ccccc1`, the activity score (inhibition) was 5.2%. In the case of `C[C@@H]1CN([C@H](C)CO)C(=O)Cc2cc(NC(=O)c3ccncc3)ccc2O[C@H]1CN(C)Cc1ccc(-c2ccccc2)cc1`, the activity score (inhibition) was 57.2% (active).
